Screening results from PubChem BioAssay.
Hits are enriched below; roughly 2.2% of the tested compounds scored in any of these assays.
hiPSC survival – enhancers of single-cell hiPSC survival, primary screen, ATPlite luminescence | survival enhancement, % at 20 µM | actives 0.044% (n = 360,000) | 100% = ROCK inhibitor wells, 0% = DMSO; in the data active = survival enhancement above about 18%;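 also: cells exposed to compounds for 16 hours before the ATP read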
KKLEB cytotox – cytotoxicity in KKLEB CF airway cells, primary screen, cytotoxicity control for CF NF-kB inhibitor project, cell-based, uHTS, fluorescence assay plates; KKLEB CF airway cells viability, ATPlite luminescence, overnight; stronger effect = lower value; cells stimulated with P. aeruginosa culture filtrate; actives 0.36% (n = 360,000); activity change (cytotoxicity), % at 5 µM;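 active = corrected activity change at or below -50% at 5 µM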
PPC-1+TRAIL kill – compounds killing PPC-1 cancer cells with TRAIL present, primary screen, TRAIL potentiator project, ATPLite luminescence, uHTS. PPC-1 cells + TRAIL, ATPLite viability luminescence. cell killing (% activity), % at 4 µM or 5 µM. actives 0.41% (n = 220,000);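 active = cell killing above 50% in the first pass at 4 µM, then a duplicate retest at 5 µM averaging 50% or more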
C8 TRAIL sens – viability loss with TRAIL in NB7+C8 cells, primary screen, TRAIL sensitizer project, cell-based, ATPlite luminescence; inhibition (viability loss, TRAIL sensitization), % at 10 µM; actives 1% (n = 360,000);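 active = compounds causing at least 50% loss of cell viability in the single-dose screen, relative to plate controls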
CF NFkB inh – inhibitors of PAF-induced NF-kB signaling, primary screen, cell-based, GFP fluorescence, uHTS; KKLEB NF-kB-GFP reporter, GFP fluorescence overnight; inhibition, % at 5 µM; actives 0.86% (n = 360,000); AID 588850, 2011;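 active = at least 50% inhibition at 5 µM, scaled per plate between neutral and stimulator controls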;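 also: PAF is a Pseudomonas aeruginosa culture filtrate used as stimulus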
HIF-2a block – HIF-2a reporter inhibitors, primary screen, luminescence, 786-0 RCC cells. 786-0 RCC cells HIF-2a reporter, luciferase luminescence, overnight. inhibition, % at 18.8 µM. actives 0.72% (n = 360,000). AID 624352, 2012;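 active = inhibition of the luminescence signal of 40% or more relative to plate controls, in a single-dose primary screen at 18.75 µM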
Hits are given with their value; . = inactive; / = not tested or not shown.

SMILES	hiPSC survival	KKLEB cytotox	PPC-1+TRAIL kill	C8 TRAIL sens	CF NFkB inh	HIF-2a block
COc1ccc2cc(C)c3nnc(SCC(=O)Nc4nc(-c5ccccc5)cs4)n3c2c1	.	-52	.	.	.	.
Cc1c(N2C(=O)CSC2c2ccc(F)cc2)c(=O)n(-c2ccccc2)n1C (centres undefined)	.	.	.	.	.	.
O=C(O)CCN1C(=O)/C(=C/c2cn(-c3ccccc3)nc2-c2cccs2)SC1=S	.	.	/	.	.	.
CCOc1ccc(S(=O)(=O)N2CCC(C(=O)N3CCN(c4ccccc4F)CC3)CC2)cc1C	.	.	/	.	.	.
Cc1ccc(S(=O)(=O)CCC(=O)Nc2cc(C)on2)cc1	.	.	/	.	.	.
COCCOCCn1c(/C=C/c2ccccc2)nc2ccccc21	.	.	.	52.5	.	.
COc1cc(SC#N)ccc1N=Cc1c(C)[nH]n(-c2ccc(Cl)cc2)c1=O	.	.	.	68	.	.
C=C[C@]1(C)C=C2CCC3[C@](C)(CCC[C@@]3(C)C(=O)O)C2CC1 (some centres undefined)	.	.	/	.	.	.
C/C(=N\NC(=O)c1c(Br)c(C)nn1C)c1cccc(NC(=O)c2ccccc2F)c1	.	.	.	.	.	.
COc1ccc(-n2nc(C(=O)NCC(=O)N3CCN(c4ccccc4F)CC3)c3ccccc3c2=O)cc1OC	.	.	/	53	.	.
C[C@H](CO)N1C[C@H](C)[C@H](CN(C)S(=O)(=O)c2ccc(C#N)cc2)OCc2cnnn2CCCC1=O	.	.	/	.	.	.
CC(C)Cc1ccc(C(C)CC2=CCC(CN(C)C)C2=O)cc1 (centres undefined)	.	.	/	91	.	.
Cc1c(C#N)c(NC(=O)CCl)n(Cc2ccc(F)cc2)c1C	.	-58	.	.	73	.
Cc1ccc(NC(=O)c2sc3ccccc3c2Cl)nc1	.	.	.	70	.	.
c1ccc(-c2cc3cc4c(cc3cn2)OCO4)cc1	.	.	/	51	.	.
CC(C)(C)OC(=O)[C@H](Cc1ccccc1)NC(=O)c1[nH]cnc1C(=O)Nc1ccccc1F	.	.	/	62	.	.
COCc1cc(SC2CCCCC2)nc(C)n1	.	.	.	.	.	.
COc1ccc(S(=O)(=O)N(C)C[C@H]2Oc3ccc(NC(=O)Nc4ccc5c(c4)OCO5)cc3C(=O)N([C@H](C)CO)C[C@@H]2C)cc1	.	.	/	.	.	.
COc1ccccc1/C=C1\SC(=S)N(CCC(=O)NCCc2ccc(O)cc2)C1=O	.	.	/	.	.	.
O=C1c2cccnc2-c2ncccc21	.	.	.	.	.	.
N#Cc1ccccc1N/C=C/C(=O)c1ccc(Cl)cc1	.	.	/	51	.	.
COC(=O)[C@]1(Cc2ccccc2)N[C@H](CN(C)C(=O)Nc2ccccc2)[C@@H]2C(=O)N(C)C(=O)[C@@H]21	28	.	/	.	.	.
O=C(/C=C/c1ccc(Cl)cc1Cl)c1nc2ccccc2[nH]1	.	.	.	.	.	.
CN(C)c1ccc(C=Cc2nccc3ccccc23)cc1	.	.	/	.	.	.
CCc1ccc(S(=O)(=O)Nc2ccc(O)c3ccccc23)cc1	.	.	/	.	94.5	.
SMILES	hiPSC survival	KKLEB cytotox	PPC-1+TRAIL kill	C8 TRAIL sens	CF NFkB inh	HIF-2a block
COc1ccc(CCC(=O)NCC2CCCCC2)cc1OC	.	.	/	.	.	.
CC[C@]12c3[nH]c4cc(CCC(=O)N(C)C)ccc4c3CCN1C(=O)[C@@H](CC(=O)NCc1cccc(C(F)(F)F)c1)C[C@@H]2C(=O)N1CCN(C(=O)c2ccco2)CC1	.	.	/	.	.	.
CCCCN1C[C@H](CO)Oc2cccc(F)c2S1(=O)=O	.	.	/	.	.	.
CC(C)C[C@H](NC(=O)c1nc[nH]c1C(=O)N[C@@H](CCCCNC(=O)OC(C)(C)C)C(=O)OC(C)(C)C)C(=O)OC(C)(C)C	.	.	.	51	.	.
Cc1ccnc(NCc2cc(Cl)cc(Cl)c2O)c1	.	.	/	.	.	.
COC(=O)C/C=C/N(Cc1ccccc1OC)S(=O)(=O)CCl	.	.	/	.	.	.
COc1ccccc1NC(CC(=O)c1ccccc1)C(=O)OCC(=O)c1ccc(F)cc1 (centres undefined)	.	.	.	67.6	.	.
O=C1/C(=C/c2cccnc2)CCC/C1=C\c1cccnc1	/	/	82	/	/	/
Cc1nc(N)sc1C(=O)N1N=N1	.	.	.	.	.	.
Cc1cc(Cl)ccc1OCC(=O)OCC(=O)N(CC(C)C)c1c(N)n(Cc2ccccc2)c(=O)[nH]c1=O	.	.	/	.	.	.
Cc1ccc(C(=O)NNc2ncnc3c2cnn3C)cc1	.	.	.	.	.	.
CC(=O)c1ccccc1NC(=O)CSc1nnc(Cc2csc(C)n2)o1	.	.	/	.	.	.
Nc1ccc2nn(-c3ccc(F)cc3)nc2c1	.	.	/	.	.	.
O=C1c2ccc(Cl)cc2S(=O)(=O)c2cccc(C(=O)N3CCN(c4ccc(Cl)cn4)CC3)c21	.	.	/	59.0	.	.
Cn1c(=O)n(CCc2ccccc2)c(=O)c2c1nc1n2CCCN1CCc1ccccc1	.	.	.	45	.	.
O=C(COc1ccccc1[N+](=O)[O-])Nc1ccc(NC(=O)c2cc3ccccc3o2)cc1	.	.	.	.	.	.
CS/C(N)=N/N=C/c1cc(C)ccc1O	.	.	.	64	.	.
CC(=O)c1cc(C#N)c(SCCC(C)C)nc1C	.	.	.	.	.	.
CCOC(=O)c1ccc(NC(=O)c2nc[nH]c2C(=O)NCCNC(=O)c2[nH]cnc2C(=O)Nc2ccc(C(=O)OCC)cc2)cc1	.	-50	/	92	76	.
CCOc1ccc(C2NC(=O)NC(C)=C2C(=O)OCc2ccccc2)cc1 (centres undefined)	.	.	/	.	.	.
CCOC(=O)c1ccc(-c2c(-c3ccc4c(c3)OCO4)noc2C)cc1F	.	.	/	.	.	.
O=C(Nc1ccc2c(c1)OCCO2)c1ccc(Cl)cc1	.	.	/	59	.	.
Cc1ccc(-c2nc3cc(C)ccc3o2)cc1	.	.	.	53.8	.	.
